Source: PubChem BioAssay
Activity calls are given as the source filed them. Unless noted, how the calls were made is not given here.

Columns and labels:
[1] = test system: XIP peptide (Xip251-270) binding; experiment: small-molecule binders of XIP peptide, primary screen, biochemical, small-molecule microarray, fluorescence 635/667 nm, 0.1 µg/mL protein (AID 1182); details: fluorescent protein binding, 635 nm, higher = more signal, called active from +8 up or from −8 down
XIP peptide (Xip251-270) = experiment: small-molecule binders of XIP peptide, primary screen, biochemical, small-molecule microarray, fluorescence 635/667 nm, 0.5 µg/mL protein (AID 1183); details: small-molecule microarray binding, fluorescence 635 nm; higher = more signal
[2] = Plasmodium falciparum growth inhibition, primary screen, strain 3D7, DAPI fluorescence, 100 nL (AID 1184);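 further: parasites grown inside human red blood cells in medium with human serum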; details: P. falciparum 3D7 growth, 3 d, higher = more signal
[3] = target: Homeobox protein Hox-A13 (Mus musculus) (UniProt Q62424); experiment: inhibitors of HoxA13-DNA binding, primary screen, biochemical, fluorescence polarization, labeled oligonucleotide (AID 1185); details: 15 min, higher = more signal, called active from +8 up or from −8 down
[4] = inhibitors of hydroxyurea-induced Chk1 phosphorylation, primary screen, imaging, HeLa, phospho-Chk1 antibody, percent positive cells (AID 1186); details: hydroxyurea-induced phospho-Chk1 immunofluorescence imaging, higher = more signal
[5] = inhibitors of hydroxyurea-induced Chk1 phosphorylation, primary screen, imaging, HeLa, phospho-Chk1 nuclear intensity (AID 1187); details: hydroxyurea-induced phospho-Chk1 immunofluorescence imaging, higher = more signal

Homeobox protein Hox-A13 (Mus musculus), sequence (Q62424 whole entry, looked up): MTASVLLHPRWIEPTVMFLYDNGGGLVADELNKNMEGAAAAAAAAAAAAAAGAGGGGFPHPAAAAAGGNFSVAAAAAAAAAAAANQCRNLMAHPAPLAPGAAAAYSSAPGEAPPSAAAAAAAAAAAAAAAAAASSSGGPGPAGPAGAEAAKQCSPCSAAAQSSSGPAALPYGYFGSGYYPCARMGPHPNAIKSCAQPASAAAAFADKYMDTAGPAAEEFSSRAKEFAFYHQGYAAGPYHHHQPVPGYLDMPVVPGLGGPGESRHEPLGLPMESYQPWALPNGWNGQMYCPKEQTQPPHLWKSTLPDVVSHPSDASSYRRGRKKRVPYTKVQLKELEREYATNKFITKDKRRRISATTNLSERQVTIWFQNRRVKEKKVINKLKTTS

| Structure (SMILES) | composite z-score [1] | composite z-score (XIP peptide (Xip251-270)) | z-score [2] | z-score [3] | z-score [4] | z-score [5] |
| --- | --- | --- | --- | --- | --- | --- |
| C=C(COC)C(=O)CC[C@@H](OC(=O)c1cccnc1)c1cccc(OCCO)c1 | -0.209 (inactive) | 0.617 | -2.53 | -4.51 (inactive) | -0.494 (inactive) | 2.22 (inactive) |
| C=CCNC(=O)[C@@H]1[C@H]2C(=O)O[C@H](c3ccccc3)[C@H](c3ccccc3)N2[C@H](c2ccc(O)cc2)[C@@]12C(=O)Nc1ccc(C#CC3(O)CCCCCC3)cc12 | 0.237 (inactive) | -0.251 | 0.516 | -3.49 (inactive) | -0.326 (inactive) | -0.0283 (inactive) |
| CC1CC/C=C\[C@H]2OC34C=CCN(CCN5CCOCC5)C(=O)[C@H]3N(CCCCCCO)C(=O)[C@@H]4C2C(=O)O1 (some centres not stated) | 0.135 (inactive) | 0.935 | 1.04 | -5.39 (inactive) | -0.453 (inactive) | 0.519 (inactive) |
| O=C1C2C=CC(C(O)C(c3ccccc3)c3ccccc3)N(Nc3ccccc3)C2C(=O)N1c1ccccc1 (configuration not stated) | 2.35 (inactive) | 0.722 | -0.28 | -1.33 (inactive) | -0.571 (inactive) | -0.706 (inactive) |
| N#Cc1ccc(C(O)C2C=CC3C(=O)NC(=O)C3N2Nc2ccccn2)cc1 (configuration not stated) | -0.108 (inactive) | 0.669 | -0.557 | -1.11 (inactive) | -0.0275 (inactive) | 0.114 (inactive) |
| CCOC(=O)C1=CC[C@@H](c2ccccc2)N(S(=O)(=O)c2ccc(C)cc2)[C@H]1C#N | 0.452 (inactive) | 0.839 | -0.712 | -3.58 (inactive) | 0.584 (inactive) | 0.373 (inactive) |
| COCCn1c(C(=O)N2CCCC2)cc2c1C[C@H]1CN(C(=O)c3ccccc3)[C@@](Cc3ccccc3)(C(=O)OC)[C@@H]21 | 1.06 (inactive) | 0.857 | -1.22 | -6.05 (inactive) | 0.206 (inactive) | 0.412 (inactive) |
| COCCOC(=O)N1C(=O)[C@@]2(c3cc(C#CCNC(N)=O)ccc31)[C@H](C(=O)NC[C@H](O)c1ccccc1)[C@H]1C(=O)O[C@H](c3ccccc3)[C@H](c3ccccc3)N1[C@@H]2c1ccc(OCCO)cc1 | 0.561 (inactive) | 0.785 | -0.188 | -1.46 (inactive) | -0.214 (inactive) | -0.23 (inactive) |
| COCCOC(=O)N1C(=O)[C@@]2(c3ccccc31)[C@H](C(N)=O)[C@H]1C(=O)O[C@H](c3ccccc3)[C@H](c3ccccc3)N1[C@@H]2c1ccc(OCCO)cc1 | 0.675 (inactive) | 0.638 | 0.0624 | -4.49 (inactive) | 0.114 (inactive) | -0.0135 (inactive) |
| COc1ccc([Si](C)(C)[C@@H]2[C@@H](CC(=O)N(CCO)Cc3ccccc3)O[C@]3(C(=O)N(Cc4ccc(N5CCC5=O)cc4)c4ccccc43)[C@H]2C)cc1 | 3.33 (inactive) | 0.443 | -0.767 | -1.08 (inactive) | 0.366 (inactive) | 0.971 (inactive) |
| COCCOC(=O)N1C(=O)[C@@]2(c3cc(C#CC4=CCCCC4)ccc31)[C@H](c1ccccc1OCCO)N1[C@H](c3ccccc3)[C@H](c3ccccc3)OC(=O)[C@H]1[C@@H]2C(N)=O | -0.0632 (inactive) | 0.558 | -2.27 | -0.721 (inactive) | -0.254 (inactive) | -0.167 (inactive) |
| C#CCN([C@H](/C=C/C1CC1)[C@@H](O)Cc1ccccc1)[C@@H](Cc1ccccc1)C(=O)OC | 0.17 (inactive) | -0.205 | -0.752 | -4.57 (inactive) | -0.587 (inactive) | -0.959 (inactive) |
| C=CCC(OC(C)=O)[C@@H]1[C@@H](N(Cc2cc3ccccc3o2)C(=O)Cc2ccc(OC)cc2)c2cc(OCCCO)ccc2N1C(=O)Cc1ccc(OC)cc1 (some centres not stated) | 0.394 (inactive) | -0.503 | -1.96 | -2.81 (inactive) | 0.954 (inactive) | 0.799 (inactive) |
| CC(C)CNC(=O)[C@@H]1c2ccccc2C(=O)N(Cc2ccccc2Cl)[C@H]1c1ccc(CO)cc1 | 0.0394 (inactive) | 0.8 | 0.134 | -1.47 (inactive) | 0.0107 (inactive) | 0.499 (inactive) |
| COCCOC(=O)N1C(=O)[C@@]2(c3cc(C#CC4=CCCCC4)ccc31)[C@H](c1ccc(OCCO)cc1)N1[C@H](c3ccccc3)[C@H](c3ccccc3)OC(=O)[C@H]1[C@@H]2C(=O)N1CCCCCCC1 | 1.32 (inactive) | 0.822 | -2.06 | -15.2 (active) | -0.002 (inactive) | 0.437 (inactive) |
| CCC[C@@H]1C=C(C(=O)OCC)[C@H](c2ccccc2)N1S(=O)(=O)c1ccc(C)cc1 | 0.406 (inactive) | 0.681 | -2.11 | -0.624 (inactive) | 0.144 (inactive) | 0.0243 (inactive) |
| CO[C@H]1O[C@H](CO)[C@@H](OC(=O)Nc2ccc(C(F)(F)F)cc2)[C@H](OC(=O)Nc2ccccc2-c2ccccc2)[C@@H]1OC(=O)Nc1ccccc1-c1ccccc1 | 1.39 (inactive) | 0.827 | -2.28 | -4.13 (inactive) | 0.206 (inactive) | 0.0324 (inactive) |
